These results are taken from PubChem BioAssay.

Values without a mark were called inactive. How the calls were made is not given here.

A short description of the assay: blockers of DNA damage checkpoint Chk1 activation – imaging, HeLa, hydroxyurea, phospho-Chk1 antibody, percent positive cells, primary screen (AID 1186). Conditions: hydroxyurea-induced phospho-Chk1 immunofluorescence imaging, higher = more signal.
As for `COC(=O)C1(C)C=C2C(=C(c3ccccc3)C(=O)C2C)CN1` (stereo unspecified), the z-score is 0.74. The same measure for `C=CCC(OC(C)=O)[C@@H]1[C@@H](N(Cc2cc3ccccc3o2)C(=O)Cc2ccc(F)cc2)c2cc(OCCCO)ccc2N1C(=O)Cc1ccc(OC)cc1` (stereo partly specified): 0.784; for `COc1ccccc1CN1C(=O)c2ccccc2[C@@]2(Cc3ccccc3N(C(C)C)C2=O)[C@@H]1c1ccc(CO)cc1`: -0.014.

With `N#Cc1ccc(NN2C(C(O)c3cc(C(F)(F)F)cc(C(F)(F)F)c3)C=CC3C(=O)N(c4ccccc4)C(=O)C32)cc1` (stereo unspecified), the z-score was 0.245. For the molecule `COc1ccccc1CN1C(=O)c2ccccc2[C@@H](C(=O)NCC(F)(F)F)[C@@H]1c1ccc(CO)cc1`, the z-score was -0.188. For `CN(C)C(=O)[C@@]1(Cc2ccccc2)N=C(c2ccc(OCCCO)cc2)O[C@H]1c1ccccc1CN=[N+]=[N-]`, the z-score is 0.264. `CCCCC(=C=CC[C@H](O)c1ccccc1OCCO)C[C@H](O)COCc1ccccc1`: the z-score is -0.15. `CCCC[C@@H]1C[C@H]1[C@@H](NS(=O)(=O)c1cccc2cccnc12)c1ccc(-c2ccccc2)cc1`: the z-score is -0.121. As for `Cn1cccc1C(O)C1C=CC2C(=O)NC(=O)C2N1Nc1ccccn1` (stereo unspecified), the z-score was 0.242. As for `C=C(/C(=C/C[C@H](OC(=O)c1ccncc1)c1ccc(OCCO)cc1)c1cnc2ccccc2c1)C(C)C`, the z-score was 0.118. With `COC(=O)[C@@]1(Cc2ccc(F)cc2)[C@H]2c3cc(C(=O)N(C)C)n(Cc4ccc(OC)c(OC)c4)c3C[C@H]2CN1C(=O)c1ccccc1`, the z-score is 0.427.
